Source: PubChem BioAssay
SMARCA2 act – activators of SMARCA2 function. activation, % at 9.1 µM. MG213 cells, MMTV-luciferase reporter, dexamethasone, overnight. AID 652017. hit rate 1% among 370,000; in the data active = activation above about 7.8%
FXN GAA850 act – frataxin GAA850 promoter activation; HEK293 lucGAA850 FXN promoter luciferase reporter, 24 h; percent of 10 µM SAHA response; activation, % at 6 µM; hit rate 0.56% among 360,000; AID 540364;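 active = activation above the average of all compounds screened plus 3 SD, cutoff fixed separately per campaign, cut at about 7.5% in these data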
HSF1 inh – HSF1 inhibition. hit rate 0.77% among 300,000. AID 2098. activity change, negative = inhibition, % at 7.5 µM (by protocol). NIH3T3-HGL HSE-luciferase, MG132-induced, luminescence 8 h; active compounds read low;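 active = more than half of replicate wells show activity change below -50%, luminescence cut by over half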;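 also: luciferase reports HSF-1 transcriptional activity via heat shock element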
HSP90 refold inh – inhibitors of HSP90 luciferase refolding in rabbit reticulocyte lysate. luciferase refolding luminescence, 3 h. inhibition, % at 5.6 µM. hit rate 0.91% among 290,000. AID 1789;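 active = inhibition above the screen-wide mean plus 3 SD, computed separately per campaign, cut at about 16% in these data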;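 also: inhibitors lower the luminescence because luciferase stays unfolded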
PG9 Ab binder – small molecules binding HIV-1 gp120 antibody PG9 | TR-FRET gp120-PG9 antibody binding | inhibition, % at 6.7 µM | hit rate 0.43% among 360,000; in the data active = inhibition above about 8.5%
AI-2 QS mod – Vibrio harveyi AI-2 quorum sensing modulation; Vibrio harveyi JMH597 AI-2 luminescence/OD600 ratio, 9 h; active compounds read low; strain lacks LuxN and CqsS sensors; 0 = neutral-control median; activity change, % at 7.5 µM; hit rate 0.4% among 300,000; AID 2094; in the data active = activity change below about -75%, passing the limit was not always enough;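 also: luminescence divided by OD600 gain over 9 h not by final OD600 alone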
SMARCA2 act conf – SMARCA2 activation, confirmation screen. shares compounds with SMARCA2 act. MG213 cells, MMTV-luciferase with dexamethasone, luminescence, overnight; MG213 cells expressing E1A, Rb sequestered; DMSO wells 0%, reference activator 100%. activation, % at 9.1 µM. hit rate 30% among 3,500;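 active = activation above its plate's cutoff, the mean activation of tested wells plus 3 SD, cut at about 7.9% in these data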
GAL4-VP16 Luc – GAL4-VP16 reporter activation counter-screen; hit rate 41% among 3,500; shares compounds with SMARCA2 act; AID 686939; HEK293 GAL4-VP16 pG5luc reporter, luciferase luminescence; scaled: DMSO wells 0%, SAHA wells 100%; activation, % at 9.1 µM;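 active = activation above the solvent-only control well mean plus 3 SD, averaged across control plates, cut at about 5.2% in these data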
Hits are given with their value; 0 = inactive; - = no result shown. Only some compounds are listed: those with a hit (about 3.4% of all), similar ones and a draw of the others.

SMILES	SMARCA2 act	FXN GAA850 act	HSF1 inh	HSP90 refold inh	PG9 Ab binder	AI-2 QS mod	SMARCA2 act conf	GAL4-VP16 Luc
O=C(O)C1C(C(=O)Nc2ccc(Cl)cc2)C2C=CC1C21CC1 (configuration not stated)	8.7	0	0	0	0	0	0	0
COc1ccc(-n2ncc3c2CC(C)(C)CC3NC(=O)Cc2nonc2C)cc1 (configuration not stated)	8.0	0	0	0	0	0	0	0
O=C(NCCN1CCCC1)c1ccc2c(=O)n(CCc3ccccc3)c(=O)[nH]c2c1	8.2	0	0	0	0	0	10.5	0
Cc1cc(NS(=O)(=O)c2ccc(NC(=O)CSc3nnc(-c4ccc(Cl)cc4)n3Cc3ccco3)cc2)nc(C)n1	9.5	-	-	-	-	-	0	0
O=C(CSc1nnc2ccccn12)Nc1ccccc1Cl	0	0	-	-	0	-	-	-
CCOC(=O)CSc1n[nH]c(-c2ccco2)n1	9.4	0	0	0	0	0	0	0
Cc1ccccc1C1NS(=O)(=O)N=C1N (configuration not stated)	8.0	0	0	0	0	0	0	0
COc1ccc(CN(CCC#N)CCC2(c3ccccc3)CC(C)N(C)CC2C)cc1OC (configuration not stated)	0	0	0	0	0	0	-	-
CC1(C)OC(=O)C2=C(C[C@@H](CCC(F)(F)F)O[C@H]2c2ccc(F)cc2)O1	8.2	-	-	-	0	-	0	0
CN1CCN(c2ccc(NC(=O)CSc3ccccc3)cc2F)CC1	8.1	0	0	0	0	0	0	8.6
COC(=O)C1=C(C)N(Cc2cccc(C(F)(F)F)c2)C(=NCc2ccc(OC)cc2)NC1c1ccc(F)cc1 (configuration not stated)	0	-	-	-	0	-	-	-
Cc1[nH]c(C)c(S(=O)(=O)Nc2ccccc2Cl)c1C(=O)N1CCCC1	0	0	0	0	0	0	-	-
FC(F)(F)c1ccccc1Cc1c(-c2ccco2)nc2c3ccccc3ccn12	0	-	-	-	0	-	-	-
CCCc1cc(=O)oc2cc(OCC(=O)NCc3cccs3)ccc12	0	0	0	0	0	0	-	-
Cc1ccc(C(=O)Nc2nc(C)c(C(=O)Nc3ccc4c(c3)CCC4)s2)cc1	0	0	0	0	0	0	-	-
COc1ccc(-n2c(-c3cnccn3)n[nH]c2=S)cc1	0	0	0	0	0	0	-	-
Clc1ccc(CO/N=C2\CCCc3nonc32)cc1	12.9	0	0	0	0	0	8.1	0
O=C(NCc1ccccc1)c1ccc2c(c1)OCCO2	0	0	0	0	0	0	-	-
Cn1nccc1C(=O)N1CCN(c2ccccc2Cl)CC1	8.0	0	0	0	0	0	0	0
O=C(NCC1CCN(C(=O)C(=O)c2cc3ccccc3o2)CC1)c1ccc2c(c1)OCC2	0	-	-	-	0	-	-	-
Cc1nnc(NC(=O)c2cc(S(=O)(=O)N(C)C)ccc2N2CCCC2)s1	9.1	0	-	-	0	-	0	0
CCc1nc2ccc(C(=O)Nc3ccc(NC(C)=O)cc3)cn2c1N(CCC(C)C)CCN(C)C	8.4	0	-	-	0	-	0	0
Cc1nn(CC(=O)NCCCN2CCN(Cc3ccccc3)CC2)c(=O)c2cc(-c3ccccc3)nn12	8.5	0	0	0	0	0	0	0
Cc1ccc2nc(-c3ccc(N4C(=O)CC(N5CCN(CCO)CC5)C4=O)cc3)sc2c1 (configuration not stated)	8.6	0	0	0	0	0	0	0
Cc1ccc(O)c(C=Nc2cc(C)ccc2O)c1	-	0	0	0	-	0	-	-
SMILES	SMARCA2 act	FXN GAA850 act	HSF1 inh	HSP90 refold inh	PG9 Ab binder	AI-2 QS mod	SMARCA2 act conf	GAL4-VP16 Luc
Cc1cc(C(=O)NCCC2=CCCCC2)c(C)o1	11	0	0	0	0	0	20	12
COc1ccc(CCn2cnn3c(=O)c4ccccc4nc3c2=O)cc1OC	0	-	-	-	0	-	-	-
CCN(CC)CCn1c(=S)[nH]c2cc3c(cc2c1=O)OCO3	8.7	0	0	0	0	0	0	0
Nc1[nH]n(-c2ccccc2)c(=O)c1N=Nc1ccc(F)cc1	0	-	-	-	-	-	-	-
C/C(=N\OCc1ccc(C#N)cc1)c1ccccc1	0	0	0	0	0	0	-	-
CC(C)Oc1ccc(C(=O)OCC(=O)c2ccc[nH]2)cc1	12	0	-	-	0	-	9.4	7.3
CCc1ccc(N(C(=O)c2ccco2)C(C(=O)NC2CCCC2)c2cccnc2)cc1 (configuration not stated)	0	0	0	0	0	-	-	-
O=C(N/N=C/c1ccccc1F)c1csc2c1CCCC2	12	0	0	0	0	0	8.6	10
COCCNC(=O)CN1CCCCCC1	8.3	0	0	0	0	0	0	0
Oc1ccccc1CNc1cnc2ccccc2c1	11	0	0	0	0	0	9.5	8.8
Cc1cc(C)nc(NC(=O)/C=C/c2cccs2)c1	8.8	0	0	0	0	0	0	9.9
C[C@H](CO)N1C[C@H](C)[C@H](CN(C)S(C)(=O)=O)OCc2ccccc2-c2c(n(C)c3ccccc23)C1=O	0	0	-	-	0	-	-	-
CC1(C)CC(=O)C=C(c2ccc(COC(=O)c3ccc(Br)cc3)cc2)C1=O	0	-	-	-	0	-	-	-
CCCCN1CC(N2CCCC2)CS1(=O)=O (configuration not stated)	0	-	-	-	0	-	-	-
COC(=O)[C@]12C[C@H](CC(=O)N3CCSCC3)C(=O)N(Cc3ccccc3)C1=C[C@H](C(C)C)O[C@@H]2C1CC1	0	-	-	-	0	-	-	-
COC(=O)[C@]12CCCCC=C1N(Cc1ccc(OC)cc1)C(=O)[C@@H]2CC(=O)NCc1ccc(OC)c(OC)c1	0	-	-	-	-	-	-	-
COc1ccc(C(=O)C2(C(=O)NCc3ccccc3)CC(c3ccccn3)=NO2)cc1 (configuration not stated)	0	-	-	-	-	-	-	-
COc1ccccc1/C=C/C(=O)Nc1ccc2c(c1)CCC2	8.9	0	0	0	0	0	0	13.7
Cc1ccc(-n2cc3c(=O)n(C)c(=O)n(C)c3c2)cc1C	0	0	0	0	0	0	-	-
O=C1CCCCC1Sc1nnc(Nc2ccccc2)s1 (configuration not stated)	8.8	0	0	0	0	0	0	7.7
O=C(Nc1ccccc1C(=O)NCCc1ccccc1)c1ccco1	9.1	0	0	0	0	0	11	7.4
